Measurements as given in PubChem BioAssay (NCI).
This is part of a sample that, as a whole, favours compounds with a hit. Of some 83,000 tested, about 20% had one in any assay.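 Single-concentration screen, 48 h exposure, 96-well plates. Endpoint: percent growth. Below 10 = active.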 A number with no mark means an inactive call. Active and inactive are the calls of the source.

Test system: COLO 205 colon
Experiment: NCI-60 one-dose screen, 48 h (100 = growth as untreated, 0 = no growth, -100 = all killed)
Details: 10 µM unless noted

Structure (SMILES) | growth
O=C(Nc1cccc(Cl)c1)Oc1c(Br)c(Br)c(Br)c(Br)c1Br | 100%
CN1CCN(Cc2ccc(NC(=O)c3cncc(C#Cc4cnccc4C(F)(F)F)c3)cc2C(F)(F)F)CC1 | 44.4%
CN(C)Cc1c(-c2ccccc2)[nH]c2ccccc12 | 107%
CCN(CC)CCCC(Nc1c2ccc(Cl)cc2nc2ccc(OC)cc12)c1ccc(Cl)cc1 (stereo not drawn) | -73.8% (active)
O=C(CNCCO)Nc1ccc2ncnc(Nc3ccc(OCc4cccc(F)c4)c(Cl)c3)c2c1 | 96%
CSc1nnc2c(=O)n(C)c(=O)n(C)c2n1 | 97.8%
C=CCn1c(SCC(=O)Nc2ccc(C(=O)/C=C/c3cc(OC)c(OC)c(OC)c3)cc2)nnc1-c1cc(-c2ccc(S(C)(=O)=O)cc2)nc2ccccc12 | 111%
CCNC(=O)c1[nH]cc(-c2ccc(OC)cc2)c1-c1cc(OC)cc(OC)c1 | 105%
COc1ccc(/C=N/C2=C(C#N)C(c3ccccc3[N+](=O)[O-])c3ccc4ccccc4c3O2)cc1 (stereo not drawn) | 104%
COc1ccc(-c2nc(N/N=C/c3cccc(O)c3)nc(N3CCOCC3)c2C#N)cc1 | 74.1%
Cc1ccccc1-c1cc(Cc2ccc(F)cc2)c(=O)[nH]n1 | 108%
COC(=O)Nc1ccc(NC(=O)OC)cc1 | 111%
O=C1Nc2ccccc2/C1=N/c1nc(-c2ccc(Cl)cc2)cs1 | 63.8%
Clc1ccc(N2N=C(c3cccc(Nc4ccncc4)c3)CC2c2ccc(Br)cc2)cc1 (stereo not drawn) | -48.7% (active)
O=C(OCc1nc2nc(Cl)nc(N3CCOCC3)c2[nH]1)n1ccnc1 | -65.3% (active)
Cn1c(COC(=O)NCCN2CCOCC2)nc2c(N3CCOCC3)nc(-c3ccccc3)nc21 | -45.7% (active)
O=C1c2cccnc2C(=O)c2nc3cc(N4CCN(C5CC5)CC4)ccc3nc21 | -68.3% (active)
CCCCCN1C=C/C(=C\C(=O)N(C)c2cccc3ccccc23)c2ccccc21 | 109%
COc1cc2nc(-c3ccc(C#N)cc3)[nH]c(=O)c2cc1OC | 132%

Structure (SMILES) | growth
CN1CCN(c2cnc(C(=O)Nc3cc(F)cc4cccnc34)cn2)CC1 | 21.2%
CC(=O)OCC(=O)C1(O)C(C)CC2C3C=C(C)C4=Cc5c(cnn5-c5ccccc5)CC4(C)C3C(O)CC21C (stereo not drawn) | -70.1% (active)
CCCCCCN(C)Cc1ccc(OCCOc2ccc(CN(C)CCCCCC)cc2)cc1 | -67.4% (active)
CCCCCCCCCCCCCCCCCCOc1ccccc1N | 46.3%
COc1cc(-c2nc3occn3c2-c2ccnc(NCCNS(=O)(=O)c3ccc(Cl)cc3)n2)ccc1F | 86.5%
Cc1nc2sc(C(=O)Nc3ccccc3)c(N)c2cc1C(=O)c1ccc(C(F)(F)F)cc1 | 104%
S=c1[nH]cccc1-c1nnc2n1Nc1nc3ccc(Cl)cc3cc1CS2 | 122%
CC(C)Cc1ccc(C(C)C(=O)NCc2c[nH]c3ccc(Cl)cc23)cc1 (stereo not drawn) | 107%
Cc1c([N+](=O)[O-])cc(C(C)(C)C)cc1[N+](=O)[O-] | 114%
O=C(Nc1nc2ccc(C(=O)N3CCN(c4ccc(Cl)c(Cl)c4)CC3)cc2s1)c1ccc(NCCc2ccccc2)c([N+](=O)[O-])c1 | 108%
CS(=O)(=O)c1ccc(-c2cc3c(oc2=O)-c2ccccc2OC3O)cc1 (stereo not drawn) | 114%
Cc1n[nH]c(C)c1-c1c(C)n[nH]c1C | -21.6% (active)
CCCOc1nc(SCCC)nc2c1cnn2-c1ccccc1 | 103%
Fc1ccccc1CSc1ncnc2nc[nH]c12 | 103%
Nc1c(Cl)cc([N+](=O)[O-])cc1Br | 118%
NC(=O)CN1CCN(c2ccccc2Cl)CC1 | 110%
C=C(C)[C@H]1CC/C(C)=C/CC[C@]2(C)O[C@H]2CC/C(COC(=O)[C@@H](OC(C)=O)[C@H](NC(=O)c2ccccc2)c2ccccc2)=C\[C@@H]1O | 113%
C(=C\c1n(Cc2ccc3ccccc3c2)c(-c2ccccc2)c(-c2ccccc2)[n+]1Cc1ccc2ccccc2c1)/c1ccccc1 | -70.5% (active)
Nc1c(C(=O)Nc2cccc3ccncc23)sc2nc3c(cc12)C(=O)CCC3 | 28.2%
